The source of these data is PubChem BioAssay AID1347416 (National Center for Advancing Translational Sciences (NCATS), 2020).

The whole screen tested about 4,100 compounds, of which about 1,600 (39%) were called active. Inconclusive results (about 25%) are left out. The call rests on the fitted dose curve; in most records, active means well fitted inhibition curve with a large enough effect; inconclusive means small, poorly fitted or top-dose-only effect; inactive means no such curve, though single readings can be large or run the other way. This is one part of the list.
On the % scale 0 is the no-effect control and ±100 the full control effect; potency means the concentration at half of the fitted maximal effect.

This assay can be described thus: qHTS Validation assay for Inhibitors of Plasmodium falciparum Dd2 growth in vitro. Further: nearly all actives have a fitted effect of over 70% in size. As to conditions: P. falciparum Dd2 in RBCs, SYBR Green growth, 72 h; series mostly up to 28.7 µM; activity change, negative = inhibition: at the top concentration. A digest of the protocol:
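P. falciparum Dd2-infected red blood cells (2.5% hematocrit, 0.3% parasitemia) grown 72 h at 37 °C under 5% O2 with compounds in a titration, 29 uM to 0.5 nM final. Growth read as SYBR Green-1 fluorescence after ~16 h lysis; artesunate 300 nM as positive control.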
Regarding `CCOc1c(OC)cccc1-c1nc2ccc(-c3ccc(OC)c(OC)c3OC)cc2o1`, the “activity change, negative = inhibition” value is -21.4% (inactive).
For `CC(C)c1ccc(C2c3[nH]c4ccccc4c3C[C@H]3C(=O)N(c4ccccc4C(=O)N4CCC(C(=O)O)CC4)C(=O)N23)cc1` (stereo partly specified), the Potency was 6.68 µM (active).
In the case of `CCOC(=O)c1c(N)sc2c1CCN(Cc1ccccc1)C2`, the Potency is 5.31 µM (active).
For `O=C(O)COc1ccc(-c2nccc3c2C(=O)N(Cc2ccccc2)CC(CNC(=O)c2ccc(F)cc2)O3)cc1` (stereo unspecified), the “activity change, negative = inhibition” value is -17.6% (inactive).
Take `O=C(Cc1ccccc1)NCC1CN(Cc2cccc(Cl)c2)CC12CN(c1ccccc1)C2` (stereo unspecified): the “activity change, negative = inhibition” value is 5.28% (inactive).
The same measure, in the same setting: under `Cc1ccc(-n2nc3c(=O)n(CCCC(=O)NCc4ccccc4F)nc(C)c3c2C)cc1` stands 32.8% (inactive); under `CCOc1ccc2ncc3c(-c4ccccc4)nn(CC(=O)Nc4cccc(F)c4)c3c2c1`, 67.4% (inactive).
`Cc1noc(C)c1-c1cc2c(cc(-c3ccccc3)n2C)c(-c2ccnn2C)n1`: the Potency is 8.63 µM (active).
On the same count and under the same terms, under `COc1cnc(-c2ccccn2)nc1NC(C)C` stands 5.31 µM (active); under `Cc1nc(-c2ccccn2)nc(N(C)c2ccccc2)c1Cl`, 5.31 µM (active).
Consider `COc1ccccc1-c1ccc(CN2CCCC(c3nc4ccc(F)cc4c(=O)[nH]3)C2)cc1` (stereo unspecified), for which the Potency was 8.41 µM (active).
Consider `O=C(Cn1cccc1-c1nc(-c2ccc(F)cc2)no1)NCCc1ccccc1`, for which the “activity change, negative = inhibition” value is 0.293% (inactive).
For the molecule `O=C(CN1CCC(n2nnc3cc(F)ccc32)CC1)Nc1ccccc1N1CCOCC1`, the Potency is 5.31 µM (active).
Take `C1CCC(COCCc2noc(C3CNC3)n2)C1`: the “activity change, negative = inhibition” value was -91.5% (inactive).
`CCOc1ccccc1CN1C[C@@H]2C(=O)N(CCN3CCc4ccccc4C3)C(=O)[C@@H]2C1`: the “activity change, negative = inhibition” value is -14.9% (inactive).
In the case of `COc1ccc(NC(=O)CN(C)C(=O)c2oc3c(ccc4ccccc43)c2C)cc1`, the Potency was 0.531 µM (active).
Take `COc1cccc(NC(=O)c2ccc(-c3nnc4ccc(NC(=O)C5CCC5)cn34)cc2)c1`: the Potency was 3.76 µM (active).
Take `CN(C)c1nc2c(c(=O)[nH]1)CCN(Cc1ccc(F)cc1Cl)CC2`: the Potency was 10.6 µM (active).
In the case of `COc1cccc(CN2CCc3c(cc(C(=O)NCc4ccccn4)n3C)C2)c1`, the Potency was 15 µM (active).
Regarding `O=C(NN1C(=O)C2C(C1=O)C1C=CC2C12CC2)c1cccnc1` (stereo unspecified), the “activity change, negative = inhibition” value was 36.4% (inactive).
Still for that read-out and setting: next, `Cc1ccc(CN2CCc3nc(C(=O)Nc4nc(C)cs4)oc3CC2)cc1`: -27.9% [at 43.1 µM] (inactive).
Regarding `COc1cc(Cc2cc(N)nc(N)n2)cc(OC)c1OC`, the “activity change, negative = inhibition” value is 46.1% (inactive).
Take `CCc1ccc(-c2nn(CC(=O)NC3CCCCC3)c3c2cnc2ccc(OC)cc23)cc1`: the Potency is 9.44 µM (active).
Take `COc1cc2nc(Nc3ccc(C)c(Cl)c3)nc(N)c2cc1OC`: the Potency is 2.11 µM (active).
`COc1ccc(-c2ccc3ncc(Nc4cccc(C(F)(F)F)c4)n3n2)cn1`: the Potency is 12.2 µM (active).
`Cc1ccc(N(Cc2cccs2)C(=O)C(C)Oc2ccc(Cl)c(C)c2)cc1` (stereo unspecified): the Potency was 7.5 µM (active).
`COc1cc2nc(NCc3ccccc3Cl)n3nc(-c4cccnc4)nc3c2cc1OC`: the Potency was 2.11 µM (active).
As for `CCCc1ccc(C(=O)NC(=O)c2ccccc2O)cc1`, the Potency is 1.06 µM (active).
The same measure, in the same setting: next, `COc1ccc(-c2cc(C(F)(F)F)nc(SCCC(=O)Nc3cc(C)ccc3O)n2)cc1`: 1.88 µM (active).
Take `CN1CCN(C(=O)c2ccc3c(c2)N(Cc2c(F)cccc2Cl)C(=O)c2ccccc2S3)CC1`: the Potency is 0.0596 µM (active).
As for `CN1CCN(C(=O)C(C)(C)Oc2nn(Cc3cccc(Cl)c3)c3ccccc23)CC1`, the Potency is 7.69 µM (active).
`Brc1ccc(-c2ccnc3nc(-c4cccs4)nn23)s1`: the “activity change, negative = inhibition” value was -16.3% (inactive).
On the same count and under the same terms, under `N#Cc1ccc(CN2C[C@@H]3C(=O)N(CCN4CCc5ccccc5C4)C(=O)[C@@H]3C2)cc1` stands -14.5% (inactive).
`CC1CCN(S(=O)(=O)c2ccc(NC(=O)c3ccco3)cc2)CC1`: the “activity change, negative = inhibition” value was 4.42% (inactive).
On to `COc1ccc(-c2ccc3c(n2)CN(Cc2csc(C)n2)C(=O)CO3)cc1F`, for which the “activity change, negative = inhibition” value is -22.2% [at 43.1 µM] (inactive).
For `O=C(O)Cc1sc(Nc2ccccc2Cl)nc1-c1ccccc1`, the “activity change, negative = inhibition” value is 12% (inactive).
In the case of `COc1cccc(NC(=O)CSc2nc3cc(OC)c(OC)cc3c3nc(-c4ccccc4)nn23)c1`, the “activity change, negative = inhibition” value is 42.6% (inactive).
The same measure, in the same setting: under `CC1(COc2cccnc2)COc2ccc(C(=O)NCc3ccc(F)cc3)cc2N1` (stereo unspecified) stands 29.9% [at 43.1 µM] (inactive); under `CN1C(=O)CC(C(=O)O)C12CCN(Cc1cccc(C(=O)O)n1)CC2` (stereo unspecified), 37.6% (inactive).
For the molecule `O=C1CCN(C2CCCC2)CCCC(c2nc(-c3cccnc3)no2)CCN1` (stereo unspecified), the “activity change, negative = inhibition” value was -12.4% (inactive).
In the case of `Oc1cc(Nc2ccc(N3CCCCC3)cc2)cc2cccnc12`, the Potency is 0.842 µM (active).
Regarding `COc1ccc(-c2cc(N3CCCC(NC(=O)c4cccc(F)c4)C3)n[nH]2)cc1` (stereo unspecified), the “activity change, negative = inhibition” value was -11.7% (inactive).
As to `Nc1cc[n+](CC(=O)c2ccc3c(c2)OCCO3)cc1`, the Potency is 13.3 µM (active).
Same read-out and setting: under `O=C(Nc1ccc([N+](=O)[O-])cc1)Nc1nc(-c2ccc(Cl)s2)cs1` stands 2.99 µM (active); under `CCN1CCN(Cc2ccc(NC(=O)c3cc(NC(=O)c4cnn(-c5ccccc5)c4N)cc(OC)c3)cc2C(F)(F)F)CC1`, 2.11 µM (active); under `O=C(C1CC1)N1CCc2cc(Br)cc(S(=O)(=O)N3CCN(c4cccc(C(F)(F)F)c4)CC3)c21`, 4.73 µM (active).
